# From publication PMC5540273 (PLoS ONE, 2017)
# What was measured:
# Conditions in all cases: concentration: 1 μM, replicates: in singlicate; n = 1
# [1] = test system: T1, JNK2
# T1 construct: gene MAPK9
# [2] = test system: T2, JNK3
# T2 construct: gene MAPK10
# [3] = test system: KIT-autoinhibited
# [4] = test system: KIT
# [5] = test system: LATS1
# [6] = test system: LATS2
# [7] = test system: LCK
# [8] = test system: LIMK1
# [9] = test system: LIMK2
# [10] = test system: T3, LKB1
# T3 construct: gene STK11
# [11] = test system: T4, LOK
# T4 construct: gene STK10
# [12] = test system: LRRK2
# [13] = test system: LTK
# [14] = test system: LYN
# [15] = test system: T5, LZK
# T5 construct: gene MAP3K13
# [16] = test system: MAK
# [17] = test system: MAP3K15
# [18] = test system: MAP3K1
# [19] = test system: MAP3K2
# [20] = test system: MAP3K3
# 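Further: KINOMEscan kinase panel screen.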
Compound,%Inh [1],%Inh [2],%Inh [3],%Inh [4],%Inh [5],%Inh [6],%Inh [7],%Inh [8],%Inh [9],%Inh [10],%Inh [11],%Inh [12],%Inh [13],%Inh [14],%Inh [15],%Inh [16],%Inh [17],%Inh [18],%Inh [19],%Inh [20]
COc1ccc(Nc2nccc(N3CCC(NS(=O)(=O)c4ccc(NC(C)=O)cc4)C3)n2)cc1 (centres unmarked) [GSK1379729],0%,0%,0%,9%,0%,0%,23%,14%,10%,0%,14%,28%,8%,3%,0%,30%,11%,15%,0%,0%
O=C(Nc1n[nH]c2nc(-c3ccccc3)c(Br)cc12)C1CC1 [SB-708998],0%,0%,9%,31%,0%,0%,23%,19%,12%,0%,0%,29%,4%,3%,0%,12%,3%,0%,7%,4%
COc1ccc(-c2cc3c(C)nc(N)nc3n([C@H]3CC[C@H](O)CC3)c2=O)cn1,0%,0%,0%,0%,0%,7%,0%,0%,0%,0%,0%,0%,0%,0%,0%,0%,0%,0%,0%,0%
COC(=O)c1c(-c2ccccc2)c2cc(Br)ccc2c(=O)n1Cc1ccc(S(C)(=O)=O)cc1,98.8%,98.6%,6%,54%,31%,30%,0%,0%,0%,0%,6%,11%,9%,14%,33%,34%,26%,27%,0%,32%
COc1ccc(-c2cc3c(C)nc(N)nc3n([C@H]3CC[C@H](OCCO)CC3)c2=O)cn1,0%,0%,0%,7%,26%,11%,0%,13%,0%,40%,9%,0%,9%,0%,0%,0%,0%,0%,0%,0%
Cc1cccc(-c2nc(Nc3ccc4c(cnn4C)c3)c3ccccc3n2)n1 [GW876731],60%,28%,0%,7%,0%,0%,0%,0%,0%,48%,10%,0%,0%,5%,0%,29%,0%,0%,12%,10%
Nc1ncnc2c1ncn2-c1cccc(F)c1 [SKF-97560],18%,36%,25%,39%,0%,42%,20%,20%,22%,4%,0%,31%,0%,0%,13%,0%,0%,16%,3%,5%
CCC(=O)c1c(-c2ccccc2)c2cc(Cl)ccc2c(=O)n1Cc1cc(C(=O)NC2CC2)n(C)n1,100%,99.8%,0%,58%,19%,1%,0%,0%,0%,9%,19%,3%,16%,0%,31%,32%,11%,9%,10%,12%
O=C(NCCNc1ccnc(Nc2ccc(F)cc2)n1)Nc1ccc2c(c1)OCO2 [GSK1379882],10%,3%,0%,34%,0%,17%,0%,0%,0%,25%,0%,0%,0%,0%,0%,30%,0%,1%,0%,0%
COc1cc2nccc(Nc3cccc(Oc4ccccc4)c3)c2cc1OC.Cl [GW284543],31%,0%,0%,15%,10%,0%,51%,0%,0%,0%,0%,48%,0%,0%,0%,12%,0%,0%,0%,0%
COc1cc(Nc2nccc(N3CCC(NC(=O)C4COc5ccccc5O4)C3)n2)cc(OC)c1OC (centres unmarked) [GSK1379761],22%,7%,0%,22%,3%,0%,31%,0%,4%,27%,0%,0%,38%,19%,58%,44%,0%,2%,10%,0%
Nc1nc(-c2ccccc2F)c(-c2ccnc3ccccc23)s1 [GW560459],87%,87%,0%,9%,0%,0%,11%,1%,0%,0%,0%,8%,22%,0%,30%,23%,0%,3%,0%,0%
CCCC(=O)Nc1n[nH]c2ncc(-c3cccc4ccccc34)cc12 [SB-642057],21%,0%,0%,12%,0%,25%,20%,9%,0%,0%,0%,0%,0%,0%,0%,22%,0%,7%,2%,0%
COC(=O)c1c(-c2ccccc2)c2cc(C)ccc2c(=O)n1Cc1ccccc1,32%,48%,0%,75%,0%,0%,0%,5%,0%,0%,0%,0%,0%,7%,0%,0%,0%,0%,0%,0%
COc1cccc(C2=C(Nc3cccc(C(=O)O)c3)C(=O)NC2=O)c1 [SB-390770],24%,17%,0%,0%,0%,0%,37%,0%,10%,0%,22%,27%,32%,0%,0%,33%,1%,25%,0%,3%
Cl.c1ccc(Cn2cnc3cc(Nc4ncnc5ccccc45)ccc32)cc1 [GW272142],7%,0%,4%,0%,0%,0%,25%,0%,4%,0%,0%,0%,0%,0%,22%,0%,0%,5%,0%,0%

Compound,%Inh [1],%Inh [2],%Inh [3],%Inh [4],%Inh [5],%Inh [6],%Inh [7],%Inh [8],%Inh [9],%Inh [10],%Inh [11],%Inh [12],%Inh [13],%Inh [14],%Inh [15],%Inh [16],%Inh [17],%Inh [18],%Inh [19],%Inh [20]
CCn1c(-c2nonc2N)nc2ccccc21 [SB-693162/GW549034],57%,62%,26%,0%,0%,82%,12%,0%,0%,0%,11%,83%,4%,0%,55%,0%,54%,46%,25%,31%
O=C1NC(=O)C(c2ccccc2)=C1Nc1cccc(O)c1 [SB-390534],13%,4%,0%,10%,21%,0%,24%,0%,0%,0%,23%,0%,1%,0%,0%,26%,17%,0%,4%,49%
COc1ccc(-c2coc3ccc(-c4nnc(SCc5cccc(C#N)c5)o4)cc23)cc1,17%,14%,1%,21%,29%,11%,11%,26%,0%,0%,4%,0%,0%,0%,9%,36%,0%,7%,24%,12%
CCC(=O)c1c(-c2ccccc2)c2cc(Cl)ccc2c(=O)n1Cc1cc(S(C)(=O)=O)n(CC(N)=O)n1,99%,99.2%,4%,6%,0%,0%,3%,0%,0%,37%,0%,8%,0%,7%,0%,15%,0%,0%,0%,0%
Cc1ccc(-c2ccc3c(ccc4sc5c(c43)NC[C@@H](C)N=C5N(C)C)n2)cn1,0%,0%,0%,0%,0%,18%,0%,0%,0%,0%,0%,0%,0%,0%,0%,17%,0%,0%,0%,0%
FC(F)(F)c1ccc(-c2ncn(CCCN3CCOCC3)c2-c2ccncc2)cc1 [SB-217780],53%,55%,0%,20%,0%,27%,0%,0%,0%,23%,10%,0%,23%,3%,0%,29%,7%,12%,8%,0%
COc1cccc(C2=C(N(C)c3ccccc3)C(=O)NC2=O)c1 [SB-334865],14%,0%,0%,0%,3%,0%,16%,0%,0%,0%,0%,0%,0%,0%,32%,24%,0%,1%,4%,0%
O=C(Nc1n[nH]c2nc(-c3ccccc3)c(Cl)cc12)C1CC1 [SB-734909],32%,29%,0%,51%,0%,24%,3%,9%,12%,37%,21%,0%,0%,0%,0%,3%,60%,37%,14%,33%
Cc1nnc(-c2ccc3ncn(-c4ccc(S(C)=O)cc4)c3c2)o1 (centres unmarked),0%,0%,0%,29%,43%,8%,10%,19%,6%,9%,4%,0%,0%,8%,0%,0%,0%,16%,0%,0%
COC(=O)c1c(-c2ccccc2)c2cc(Br)ccc2c(=O)n1Cc1ccc(NC(=O)CCC(=O)O)cc1,99.1%,99.3%,1%,38%,27%,17%,0%,0%,0%,6%,20%,4%,3%,8%,4%,8%,18%,12%,0%,18%
COc1cc2ncn(-c3cc(OCc4ccncc4Br)c(C(N)=O)s3)c2cc1OC [GW854278],5%,5%,5%,24%,22%,0%,25%,0%,8%,0%,87%,0%,7%,4%,0%,2%,0%,65%,20%,1%
CCS(=O)c1ccc(-c2coc3ccc(-c4nnc(C)o4)cc23)cc1 (centres unmarked),24%,18%,0%,5%,18%,0%,5%,0%,0%,29%,17%,5%,0%,0%,34%,15%,0%,3%,8%,20%
O=C(Nc1n[nH]c2cc(-c3ccccc3F)ccc12)C1CC1 [SB-733371],16%,15%,0%,10%,27%,0%,6%,0%,0%,30%,1%,0%,0%,0%,0%,0%,32%,0%,0%,22%
CCc1nc(-c2cccc(C)c2)c(-c2ccncc2)s1,76%,90.3%,0%,42%,4%,0%,24%,0%,0%,35%,0%,0%,0%,12%,0%,0%,0%,0%,0%,0%
Nc1nccc2scc(-c3ccc4c(c3)CCN4C(=O)Cc3ccccc3)c12 [GSK2576924],10%,0%,5%,74%,0%,0%,11%,3%,14%,9%,21%,0%,69%,0%,1%,23%,9%,0%,12%,0%
